From paper PMC4552634, “A New Set of Chemical Starting Points with Plasmodium falciparum Transmission-Blocking Potential for Antimalarial Drug Discovery” (PLoS ONE, 2015)
Screen size: about 13,000 compounds; about 3,200 (25%) showed an effect of 50% or more. The list shows a part of the results.

Tested on: P. falciparum stage V gametocytes
Design: BacTiter-Glo ATP luminescence viability of purified stage V gametocytes in 384-well plates, per cent inhibition versus DMSO
Settings: 48 h, 5 µM; inhibitor

| SMILES | % Inhibition [%] |
| --- | --- |
| COc1ccc(C=CC(=O)NC2CCC(CN3CCC(c4c[nH]c5ccccc45)CC3)CC2)cc1OC (stereo not drawn) [TCMDC-139932] | 100.6 |
| CN(c1ccc(NC(=O)Nc2cc(C(F)(F)F)ccc2F)cc1)c1ccnc(NCCN2CCCC2)n1 [TCMDC-141635] | 83.6 |
| Nc1c(Cl)cc(C(O)CNCCCCCOCCCc2ccc3ncccc3c2)cc1Cl (stereo not drawn) [TCMDC-132087] | 57.03 |
| CC12CCC(C(=O)N(CC(O)Cn3c4ccc(Cl)cc4c4cc(Cl)ccc43)C1=O)C2(C)C (stereo not drawn) [TCMDC-125719] | 82.98 |
| CCCOc1ccc(NC(=O)c2cccs2)cc1Cl [TCMDC-141129] | 16.1 |
| O=C(/C=C/c1ccc(Cl)cc1)NCCCCCN1CCC(C(=O)Nc2cccc(Cl)c2)CC1 [TCMDC-136119] | -9.305 |
| Cn1ncc2c3c(CCN4CCC(NCc5ccc6c(c5)NC(=O)CO6)CC4)c(Cl)cnc3ccc21 [TCMDC-136023] | 91.21 |
| CC(C)CN(Cc1c(O)ccc2[nH]c(-c3ccc(F)cc3F)nc12)CC(C)C [TCMDC-136358] | -65.39 |
| COc1cc(C(=O)NC2CCC(CN3CCC(c4c[nH]c5ccccc45)CC3)CC2)cc(Cl)n1 (stereo not drawn) [TCMDC-139937] | 89.84 |
| CC1C(c2cccc(Cl)c2)OCC(C)(C)N1C(=O)CCN1CCCCC1 (stereo not drawn) [TCMDC-137873] | -11.63 |
| CCn1c(-c2nonc2N)nc2c(-c3cccc(NC(=O)Nc4ccc(Cl)cc4)c3)ncc(OCCCN)c21 [TCMDC-136152] | 102.5 |
| Cc1cc(NCCc2cccc(F)c2)nc(/N=C(\N)Nc2cccc(C(F)(F)F)c2)n1 [TCMDC-138508] | 57.1 |
| Cc1cc(C(=O)Nc2ccc3c(c2)CCN3C2CCN(Cc3cccc(F)c3F)C2)no1 (stereo not drawn) [TCMDC-135079] | -28.63 |
| Cc1ccc(Oc2ccc(CNc3nc(Nc4cccc(F)c4)nc(Nc4cccc(F)c4)n3)cc2)cc1 [TCMDC-135138] | 50.43 |
| CSc1c(CNCCCNc2cc(=O)c3ccccc3[nH]2)[nH]c2ccccc12 [TCMDC-140648] | -17.76 |
| COc1ccc(/C=C/C(=O)Nc2ccc(-c3ccncc3)cc2)cc1CCCN(C)C [TCMDC-132082] | 72.07 |
| Cn1c(N)c(C(=O)CSc2nnc(-c3cccs3)n2Cc2ccccc2)c(=O)n(C)c1=O [TCMDC-124496] | -5.537 |
| COc1ccc2nccc([C@@H](O)CN3CCC(NC(=O)/C=C/c4cccc(C)c4)CC3)c2c1 [TCMDC-141114] | -1.317 |
| O=[N+]([O-])c1ccc(C2=NN(S(=O)(=O)c3c(Cl)cc(Cl)cc3Cl)CCCC2)cc1 [TCMDC-135423] | -33.18 |
| c1ccc2c(c1)CN(CC1CCOCC1)CC1(CCN(Cc3c[nH]c4cnccc34)CC1)O2 [TCMDC-133380] | 13.86 |
| Cc1ccc2cc(C3NC(=O)c4ccccc4N3)c(Cl)nc2c1 (stereo not drawn) [TCMDC-124480] | -10.78 |

| SMILES | % Inhibition [%] |
| --- | --- |
| CC(C)c1ccc(NC(=O)Nc2ccc(CCNCCCc3ccccc3)cc2)cc1 [TCMDC-140707] | 4.807 |
| COC(=O)c1ccc(CC(C)NCC(O)c2cccc(I)c2)cc1 (stereo not drawn) [TCMDC-131484] | -10.65 |
| Cn1nc(-c2ccc(S(=O)(=O)N3CCC(CCN4CCC(c5c[nH]c6ccccc56)CC4)CC3)s2)cc1C(F)(F)F [TCMDC-140168] | 106.2 |
| CN(C)c1ccc(CN2CCC(NC(=O)c3ccc(-c4ccccc4F)s3)CC2)cc1 [TCMDC-134326] | -40.45 |
| Oc1ccc(CNCC2CCN(CC3CCCCC3)CC2)cc1 [TCMDC-141676] | -27.61 |
| O=C(/C=C/c1ccc(Cl)c(Cl)c1)NC1CCC(CN2CCC(c3nc4ncccc4[nH]3)CC2)CC1 (stereo not drawn) [TCMDC-140264] | 5.039 |
| Cc1[nH]cnc1-c1cccc(NC(=O)c2cc3ccccc3s2)c1 [TCMDC-140418] | -4.001 |
| c1cc2nc(CCCCCc3nc4ccc(C5=N[C@@H]6CCCC[C@@H]6N5)cc4[nH]3)[nH]c2cc1C1=N[C@@H]2CCCC[C@@H]2N1 [TCMDC-137237] | -19.86 |
| CCOC(=O)c1c(C)n(-c2ccc(Cl)cc2)c2ccc(OC(=O)C=Cc3ccccc3)cc12 [TCMDC-125715] | -42.41 |
| CCn1ncc(Cl)c1CN(C)S(=O)(=O)c1ccc2ccccc2c1 [TCMDC-124904] | 17.76 |
| O=C(CCc1cccnc1)Nc1ccc(-c2cccc(-c3nc4ccc(F)cc4[nH]3)c2)cc1 [TCMDC-132146] | -0.1199 |
| N=C(N)c1ccc2[nH]c(-c3cc4cc(C(=N)N)ccc4o3)cc2c1 [TCMDC-137436] | -17.43 |
| Fc1ccc(-c2oc(C3CCN(CCc4ccc(-c5nc(=S)o[nH]5)cc4)CC3)nc2COCC(F)(F)F)cc1 [TCMDC-138124] | 11.59 |
| Oc1ccccc1CNCC12CC3CC(CC(C3)C1)C2 [TCMDC-125554] | -22.39 |
| CCCCN(Cc1cnccc1-c1ccc(Br)cc1)c1ccc(C(O)(C(F)(F)F)C(F)(F)F)cc1 [TCMDC-135242] | 23.71 |
| CCCc1cc2c3c(N)nc(N)nc3ccc2n1C(CC)CC [TCMDC-137312] | 13.64 |
| COc1ccc2c(NN=Cc3ccc(F)cc3)cc(C)nc2c1 [TCMDC-142086] | 107.2 |
| COc1ccc(CN2CCC2=O)c(OC)c1 [TCMDC-132118] | 45.15 |
| Cc1cc(O)c(C(C)C)cc1C1(c2cc(C(C)C)c(O)cc2C)OC(=O)c2ccccc21 [TCMDC-123951] | -40.8 |
| CCC[C@@H]([C@@H](CC1CCCCC1)C(=O)N[C@H](C(=O)Nc1nccs1)[C@@H](C)OCc1ccccc1)N(O)C=O [TCMDC-138051] | -19.92 |
| CN1CCN(c2ccnc3ccc(NC(=O)Nc4ccc(-c5ccccc5)cc4)cc23)CC1 [TCMDC-139320] | -2.633 |
